# Only a selection was taken, and the strongest signals are over-represented in it overall.
# B1: Si Bti9 1b-V5-his (Solanum lycopersicum) (protein)
# chain: MQCNRGCDLALASFYVWRGSNLTLISEMFSTSIADIVSYNNRDNIPNQDSVIAGTRINIPFRCDCLNDGEVLGHAFPYRVKSGDTYDLVARNYSDLTTAQWMMKFNSYPENNIPNTVNLSVVVNCSCGNSDVSKDFGLFVTYPVRAEDNLTSVASAANVSEDIIRRYNPAAVSILDIGQGIIYIPGRDRNGNFPPLPTSTDGLSGGAKKGGRADPAFLYKVVINSKLEGKPIPNPLLGLDSTRTGHHHHHH
# Legend:
# Assay in all cases: glycan array binding signal (z-score within array); higher = stronger binding
# Conditions in all cases: glycan notation: IUPAC condensed, linker removed
# Fuc(a1-2)Gal(b1-3)GalNAc = target: Fuc(a1-2)Gal(b1-3)GalNAc
# How it was run: (§1)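 The binding signal is a Z-score computed within each array. Data were drawn from 3228 arrays in the Consortium for Functional Glycomics database, restricted to those with a known protein sequence. Scores were averaged over arrays of the same protein sequence at different concentrations or buffers, and over linkers, and negative values can be taken as non-binding.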
# [1] = target: Fuc(a1-2)[Gal(a1-3)]Gal(b1-4)[Fuc(a1-3)]Glc
# How it was run: as §1
# [2] = target: Fuc(a1-2)[GalNAc(a1-3)]Gal(b1-4)GlcNAc(b1-2)Man(a1-3)[Fuc(a1-2)[GalNAc(a1-3)]Gal(b1-4)GlcNAc(b1-2)Man(a1-6)]Man(b1-4)GlcNAc(b1-4)[Fuc(a1-6)]GlcNAc
# How it was run: as §1
# [3] = target: Fuc(a1-2)[GalNAc(a1-3)]Gal(b1-4)GlcNAc(b1-3)Gal(b1-4)GlcNAc(b1-3)Gal(b1-4)GlcNAc
# How it was run: as §1
# [4] = target: Fuc(a1-2)[GalNAc(a1-3)]Gal(b1-4)[Fuc(a1-3)]GlcNAc
# How it was run: as §1
# Gal(a1-3)Gal(b1-3)GlcNAc = target: Gal(a1-3)Gal(b1-3)GlcNAc
# How it was run: as §1
# [5] = target: Gal(a1-3)Gal(b1-3)GlcNAc(b1-2)Man
# How it was run: as §1
# Gal(a1-3)Gal(b1-4)Glc = target: Gal(a1-3)Gal(b1-4)Glc
# How it was run: as §1
# [6] = target: Gal(a1-3)Gal(b1-4)GlcNAc(b1-2)Man
# How it was run: as §1
# [7] = target: Gal(a1-3)[Gal(a1-4)]Gal(b1-4)GlcNAc
# How it was run: as §1
# Gal(b1-3)Gal = target: Gal(b1-3)Gal
# How it was run: as §1
# Gal(b1-3)GlcNAc(b1-2)Man = target: Gal(b1-3)GlcNAc(b1-2)Man
# How it was run: as §1
# [8] = target: Gal(b1-3)GlcNAc(b1-2)Man(a1-3)[Gal(b1-3)GlcNAc(b1-2)Man(a1-6)]Man(b1-4)GlcNAc(b1-4)[Fuc(a1-6)]GlcNAc
# How it was run: as §1
# [9] = target: Gal(b1-3)GlcNAc(b1-3)Gal(b1-3)GlcNAc
# How it was run: as §1
# [10] = target: Gal(b1-3)GlcNAc(b1-3)Gal(b1-4)GlcNAc(b1-6)[Gal(b1-3)GlcNAc(b1-3)]Gal(b1-4)Glc
# How it was run: as §1
# [11] = target: Gal(b1-3)[Fuc(a1-4)]GlcNAc(b1-2)Man
# How it was run: as §1
# [12] = target: Gal(b1-4)GlcNAc(b1-2)Man(a1-3)[GlcNAc(b1-2)Man(a1-6)]Man(b1-4)GlcNAc(b1-4)GlcNAc
# How it was run: as §1
# [13] = target: Gal(b1-4)GlcNAc(b1-2)Man(a1-3)[Man(a1-6)]Man(b1-4)GlcNAc(b1-4)GlcNAc
# How it was run: as §1
# [14] = target: Gal(b1-4)GlcNAc(b1-2)Man(a1-6)[GlcNAc(b1-2)Man(a1-3)]Man(b1-4)GlcNAc(b1-4)GlcNAc
# How it was run: as §1
# [15] = target: Gal(b1-4)GlcNAc(b1-3)Gal(b1-4)GlcNAc(b1-3)Gal(b1-4)GlcNAc(b1-3)Gal(b1-4)GlcNAc(b1-3)Gal(b1-4)GlcNAc(b1-2)Man(a1-3)[Gal(b1-4)GlcNAc(b1-3)Gal(b1-4)GlcNAc(b1-3)Gal(b1-4)GlcNAc(b1-3)Gal(b1-4)GlcNAc(b1-3)Gal(b1-4)GlcNAc(b1-2)Man(a1-6)]Man(b1-4)GlcNAc(b1-4)[Fuc(a1-6)]GlcNAc
# How it was run: as §1
# [16] = target: Gal(b1-4)GlcNAc(b1-3)Gal(b1-4)GlcNAc(b1-3)[Gal(b1-4)GlcNAc(b1-3)Gal(b1-4)GlcNAc(b1-6)]GalNAc
# How it was run: as §1
# [17] = target: Gal(b1-4)GlcNAc(b1-3)Gal(b1-4)[Fuc(a1-3)]GlcNAc(b1-3)Gal(b1-4)[Fuc(a1-3)]GlcNAc
# How it was run: as §1
# [18] = target: Gal(b1-4)GlcNAc(b1-6)Gal(b1-4)GlcNAc
# How it was run: as §1
# [19] = target: Gal(b1-4)GlcNAc(b1-6)GalNAc
# How it was run: as §1
# Gal6P(b1-4)GlcNAc = target: Gal6P(b1-4)GlcNAc
# How it was run: as §1
# [20] = target: GalNAc(b1-3)Gal(a1-6)Gal(b1-4)Glc
# How it was run: as §1
# [21] = target: GalNAc3S(b1-4)[Fuc(a1-3)]GlcNAc
# How it was run: as §1
# GalNAc4S6S(b1-4)GlcNAc = target: GalNAc4S6S(b1-4)GlcNAc
# How it was run: as §1
# [22] = target: GlcNAc(b1-2)[GlcNAc(b1-4)]Man(a1-3)[GlcNAc(b1-2)Man(a1-6)]Man(b1-4)GlcNAc(b1-4)GlcNAc
# How it was run: as §1
# [23] = target: GlcNAc(b1-3)Gal(b1-4)GlcNAc(b1-3)Gal(b1-4)GlcNAc(b1-3)Gal(b1-4)GlcNAc(b1-2)Man(a1-3)[GlcNAc(b1-3)Gal(b1-4)GlcNAc(b1-3)Gal(b1-4)GlcNAc(b1-3)Gal(b1-4)GlcNAc(b1-2)Man(a1-6)]Man(b1-4)GlcNAc(b1-4)GlcNAc
# How it was run: as §1
# GlcNAc(b1-3)GalNAc = target: GlcNAc(b1-3)GalNAc
# How it was run: as §1
# [24] = target: GlcNAc(b1-4)GlcNAc(b1-4)GlcNAc(b1-4)GlcNAc(b1-4)GlcNAc(b1-4)GlcNAc
# How it was run: as §1
# [25] = target: GlcNAc(b1-4)[GlcNAc(b1-6)]GalNAc
# How it was run: as §1
# [26] = target: Man(a1-3)[Man(a1-6)]Man(b1-4)GlcNAc(b1-4)GlcNAc
# How it was run: as §1
# Man(a1-6)Man = target: Man(a1-6)Man
# How it was run: as §1
# [27] = target: Neu5Ac(a2-3)Gal(b1-3)GlcNAc6S
# How it was run: as §1
# [28] = target: Neu5Ac(a2-3)Gal(b1-3)[Fuc(a1-4)]GlcNAc(b1-3)Gal(b1-4)[Fuc(a1-3)]GlcNAc
# How it was run: as §1
# [29] = target: Neu5Ac(a2-3)Gal(b1-3)]Neu5Ac(a2-3)Gal(b1-4)]GlcNAc
# How it was run: as §1
# [30] = target: Neu5Ac(a2-3)Gal(b1-4)GlcNAc(b1-2)Man
# How it was run: as §1
# [31] = target: Neu5Ac(a2-3)Gal(b1-4)GlcNAc(b1-6)GalNAc
# How it was run: as §1
# [32] = target: Neu5Ac(a2-3)Gal(b1-4)GlcNAc(b1-6)[Gal(b1-3)]GalNAc
# How it was run: as §1
# [33] = target: Neu5Ac(a2-3)Gal(b1-4)GlcNAc6S
# How it was run: as §1
# [34] = target: Neu5Ac(a2-3)[Neu5Ac(a2-6)]GalNAc
# How it was run: as §1
# Neu5Ac(a2-6)Gal = target: Neu5Ac(a2-6)Gal
# How it was run: as §1
# [35] = target: Neu5Ac(a2-6)Gal(b1-4)GlcNAc(b1-2)Man(a1-6)Man(b1-4)GlcNAc(b1-4)GlcNAc
# How it was run: as §1
# Neu5Ac(b2-6)GalNAc = target: Neu5Ac(b2-6)GalNAc
# How it was run: as §1
binder,measurement,setting,value
B1,glycan array binding signal (z-score),Fuc(a1-2)Gal(b1-3)GalNAc,-0.261
same,glycan array binding signal (z-score),[1],-0.298
same,glycan array binding signal (z-score),[2],0.032
same,glycan array binding signal (z-score),[3],0.217
same,glycan array binding signal (z-score),[4],-0.245
same,glycan array binding signal (z-score),Gal(a1-3)Gal(b1-3)GlcNAc,11.5
same,glycan array binding signal (z-score),[5],6.21
same,glycan array binding signal (z-score),Gal(a1-3)Gal(b1-4)Glc,-0.169
same,glycan array binding signal (z-score),[6],-0.206
same,glycan array binding signal (z-score),[7],2.94
same,glycan array binding signal (z-score),Gal(b1-3)Gal,-0.313
same,glycan array binding signal (z-score),Gal(b1-3)GlcNAc(b1-2)Man,-0.032
same,glycan array binding signal (z-score),[8],-0.076
same,glycan array binding signal (z-score),[9],0.11
same,glycan array binding signal (z-score),[10],-0.125
same,glycan array binding signal (z-score),[11],1.83
same,glycan array binding signal (z-score),[12],-0.243
same,glycan array binding signal (z-score),[13],-0.294
same,glycan array binding signal (z-score),[14],-0.277
same,glycan array binding signal (z-score),[15],-0.258
same,glycan array binding signal (z-score),[16],0.207
same,glycan array binding signal (z-score),[17],-0.264
same,glycan array binding signal (z-score),[18],-0.272
same,glycan array binding signal (z-score),[19],2.79
same,glycan array binding signal (z-score),Gal6P(b1-4)GlcNAc,-0.317
same,glycan array binding signal (z-score),[20],-0.348
same,glycan array binding signal (z-score),[21],4.72
same,glycan array binding signal (z-score),GalNAc4S6S(b1-4)GlcNAc,-0.18
same,glycan array binding signal (z-score),[22],-0.289
same,glycan array binding signal (z-score),[23],3.41
same,glycan array binding signal (z-score),GlcNAc(b1-3)GalNAc,-0.322
same,glycan array binding signal (z-score),[24],-0.156
same,glycan array binding signal (z-score),[25],5.97
same,glycan array binding signal (z-score),[26],-0.362
same,glycan array binding signal (z-score),Man(a1-6)Man,5.02
same,glycan array binding signal (z-score),[27],0.024
same,glycan array binding signal (z-score),[28],-0.294
same,glycan array binding signal (z-score),[29],-0.311
same,glycan array binding signal (z-score),[30],0.768
same,glycan array binding signal (z-score),[31],-0.254
same,glycan array binding signal (z-score),[32],-0.108
same,glycan array binding signal (z-score),[33],10.6
same,glycan array binding signal (z-score),[34],-0.269
same,glycan array binding signal (z-score),Neu5Ac(a2-6)Gal,3.19
same,glycan array binding signal (z-score),[35],-0.285
same,glycan array binding signal (z-score),Neu5Ac(b2-6)GalNAc,-0.242

# — the supplement of paper PMC8728848
